Assay results reported in PubChem BioAssay AID624125 (The Scripps Research Institute Molecular Screening Center, 2012).
The campaign covered roughly 360,000 compounds. About 2,600 (0.72%) were called active.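 The calls were made as follows: active = inhibition above its plate's cutoff, the mean inhibition of sample wells plus 3 SD (cut at about 27% in these data); inactive = the rest.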 The entries come from a sample that favours actives as a whole.

biological target: Muscarinic acetylcholine receptor M4 (Homo sapiens) (UniProt P08173); assay: human M4 muscarinic receptor antagonists, primary screen, CHO cells, Fluo-8 calcium fluorescence (AID 624125); conditions: CHO-hM4 cells, ACh EC80, Fluo-8 calcium fluorescence; at 3 µM; active compounds read high;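 also: 0% = acetylcholine EC80 with DMSO and 100% = DMSO without agonist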
Sequence (P08173 whole entry, looked up): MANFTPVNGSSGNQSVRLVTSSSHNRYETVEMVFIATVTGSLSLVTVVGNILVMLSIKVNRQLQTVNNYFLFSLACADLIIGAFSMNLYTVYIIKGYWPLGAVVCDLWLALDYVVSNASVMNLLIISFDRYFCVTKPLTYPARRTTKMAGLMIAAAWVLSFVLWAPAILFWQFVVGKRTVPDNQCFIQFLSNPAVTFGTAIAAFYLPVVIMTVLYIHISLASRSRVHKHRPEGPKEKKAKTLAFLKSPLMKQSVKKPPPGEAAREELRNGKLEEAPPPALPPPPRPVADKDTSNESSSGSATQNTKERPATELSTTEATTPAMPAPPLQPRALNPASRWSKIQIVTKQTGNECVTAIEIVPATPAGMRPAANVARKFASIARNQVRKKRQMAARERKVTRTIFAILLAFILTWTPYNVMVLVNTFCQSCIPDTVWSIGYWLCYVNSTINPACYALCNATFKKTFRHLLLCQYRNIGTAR

inhibition, active:
COc1cccc(CNCCc2c[nH]c3ccccc23)c1OCc1ccccc1F 27.2%
O=[N+]([O-])c1c(NCCO)cc(Sc2nc3ccccc3s2)c2nonc12 74.6%
Nc1c(C(=O)c2cccs2)sc2nsc(SCCN3CCCCC3)c12 42%
CCN(CC)CCCC(C)n1c2nc(=O)[nH]c(=O)c-2nc2cc(Cl)ccc21 (centres undefined) 38.6%
COc1ccc(CN2CCCC(C(=O)c3ccc(Cl)cc3)C2)cc1Cn1cncn1 (centres undefined) 38.6%
CN1CCN(C(=O)N2c3ccccc3CCc3ccccc32)CC1 51%
N/C(=N\OC(=O)Nc1ccc(Cl)c(Cl)c1)c1ncc(C(F)(F)F)cc1Cl 27%
CCN1CCN(c2cc3nc(C)n(Cc4ccccc4)c(=O)c3cc2NC(=O)c2ccccc2F)CC1 84.6%
CCCN(CCc1ccccc1)C1CCc2c(O)cccc2C1 (centres undefined) 50.8%
CC[C@@H]1Cc2cc(O)ccc2C2=C1c1ccc(O)cc1C[C@H]2CC 72.5%
c1ccc(C(=NNc2nc3ccccc3s2)c2ccccn2)cc1 56.1%
CCOC(=O)[C@H]1[C@H]2COc3ccc(C)cc3[C@@H]2N2C(=O)CN(Cc3ccc(F)cc3)C(=O)[C@@]12C 56.2%
Cc1ccc(N(Cc2ccc(C(=O)Nc3ccccc3C(=O)NCc3ccco3)cc2)S(C)(=O)=O)cc1C 39.7%
c1ccc2c(c1)OCC(CNc1ncnc3nc[nH]c13)O2 (centres undefined) 65.3%
OC(c1ccccc1)(c1ccccc1)C1CCN(CCCOc2ccccc2)CC1 91.6%
O=C(Cc1csc(Nc2nc(=S)[nH]c3ccccc23)n1)NCCCN1CCN(c2cccc(Cl)c2)CC1 32.6%
Cc1sc2ncnc(N3CCC(C(=O)Nc4ccc(F)cc4Cl)CC3)c2c1C 46.6%
CCCCC(=O)NNC(=S)NC(=O)C(c1ccccc1)c1ccccc1 59.9%
Cc1cccc(NC(=O)c2nc(S(=O)(=O)Cc3ccccc3)ncc2Cl)c1 51.3%

inhibition, inactive:
Cc1cc2c(cc1C)N(Cc1ccccc1)C1=NCCCN12 10.6%
CCOc1cc(CNCc2ccccn2)ccc1OCC(=O)NC(C)(C)C 1%
O=C1CCCc2nn(-c3ccccc3)nc21 2.29%
CCCCCCn1c(=O)n2n(c1=O)C[C@]1(OC(=O)NCc3ccc(OC)c(OC)c3)CN(S(=O)(=O)c3ccc(C)cc3)C[C@]1(O)C2 -8.79%
NC1=NC(=O)S/C1=C\c1ccc(O)cc1 0.37%
O=C(NCCCc1ccccc1)c1cc(COc2c(F)cccc2F)on1 -4.04%
Cc1cc(C)nc(NS(=O)(=O)c2ccc(N3C(=O)C4CCCCC4C3=O)cc2)n1 (centres undefined) -3.19%
O=C(c1cc(COc2c(F)cccc2F)on1)N1CCSCC1 8.34%
Cc1nn(-c2ccccc2)c2c1c(C)c(CCC(=O)NCC1CCCO1)c(=O)n2C (centres undefined) -9.84%
CN(C)c1ccc(N/C=C/C(=O)C(F)(F)F)cc1 -4.11%
CC(=O)NC(c1cccc(F)c1)c1nc(-c2cccc(F)c2)cs1 (centres undefined) -12%
CC(=O)Nc1ccccc1OC(C)C(=O)N1CCC(C)CC1 (centres undefined) -7.56%
Cc1cc(NS(=O)(=O)c2ccc(NC(=S)NC(=O)c3ccc(F)cc3Cl)cc2)no1 9.04%
COCCN1C(=O)C(=O)/C(=C(/O)c2ccc(S(=O)(=O)N3CCCCC3)cc2)C1c1ccc(OC)c(OC)c1 (centres undefined) -5.56%
Cc1ccc(CNC(=O)Cn2cnc(S(=O)(=O)N3CCCCC3)c2)o1 -2.52%
O=C1CCCC(O)=C1N=Nc1ccc2ncsc2c1 9.09%
CCCn1nc(C(=O)N2CCCc3ccccc32)c2ccccc2c1=O 3.11%
COC(=O)c1cccc(-n2[nH]nnc2=S)c1 2.86%
COC(=O)c1ccccc1NC(=O)C1CC(=O)N(c2ccc(OC)cc2)C1 (centres undefined) -8.44%
O=C(O)C1CCN1C1CCCCC1 (centres undefined) 2.3%
COc1ccc(S(=O)(=O)N2CCN(c3cnccn3)CC2)cc1 5.44%
Cc1ccc(NC(=O)CN2CCc3ccccc3C2)cc1C 1.35%
COc1ccc(Cl)cc1C=CC=NNC(=O)c1ccncc1 -14.8%
Cc1cc(C)cc(C(=O)N(CCc2ccccc2)C2=CC3CCC(C2)N3C)c1 (centres undefined) 2.44%
C/C(=N\N1CCN(Cc2ccc(C)cc2)CC1)c1ccco1 1.69%
Cc1ccc(S(=O)(=O)N(Cc2ccc(Cl)cc2)c2ccccc2C(=O)NCc2cccnc2)cc1 2.37%
Cc1c(CN2CCCC(C(=O)c3cccc(Cl)c3)C2)c(=O)n(-c2ccccc2)n1C (centres undefined) 7.63%
Cc1ccc(C(=O)O)cc1S(=O)(=O)NCC1CCCO1 (centres undefined) 0.46%
COC(=O)c1cc(NC(=O)CN2CCN(C(C)=O)CC2)cc(C(=O)OC)c1 1.81%
CN(CCO)C(=O)c1nc[nH]c1C(=O)N(C)Cc1ccccc1 -23.3%
COC(=O)[C@]12CCCCC=C1N(Cc1ccccc1)C(=O)[C@H](CC(=O)NCc1ccc(C)o1)C2 -11.9%
CCCS(=O)(=O)Nc1ccc(-c2cn3c(n2)SCC3)cc1 4.45%
CCOC(=O)N1CCN(C(=O)c2ccc3c(c2)N(Cc2ccc(C)cc2)CCS3)CC1 -7.97%
CN(CCC#N)c1ncnc2scc(-c3ccccc3)c12 -1.83%
CC(C)(O)C#Cc1ncc(C(F)(F)F)cc1Cl 3.84%
CN1CCN(S(=O)(=O)c2cccc(C(=O)N3CCc4ccccc43)c2)CC1 3.72%
CC(C)CNC(=S)NC(=O)c1ccc(Cl)cc1 -0.83%
O=C(CS(=O)(=O)Cc1ccccc1)Nc1cccnc1 -2.16%
Cc1ccc(OCc2cc(C(=O)N(C)CCn3ccnc3C)no2)cc1C -0.14%
CN(C(=O)CSc1nnc(-c2ccc3c(c2)OCO3)o1)C1CCS(=O)(=O)C1 (centres undefined) 0.5%
CC(O)C(NS(=O)(=O)c1ccc(Cl)cc1)C(=O)OCc1cc([N+](=O)[O-])cc2c1OCOC2 (centres undefined) 5.24%
O=S(=O)(c1cccc(-c2cn3ccccc3n2)c1)N1CCCC1 -2.49%
O=C(CSCc1c(F)cccc1Cl)NCC1CCCO1 (centres undefined) -3.01%
COC(=O)c1cc(S(=O)(=O)N2CCC(C(N)=O)CC2)oc1C -3.75%
COc1cc(/C=C(/NC(=O)c2ccccc2)C(=O)Nc2cccc(O)c2)c([N+](=O)[O-])cc1OC -11.4%
O=C(N/N=C/c1sc(N2CCCCC2)nc1-c1cccs1)c1cccnc1 -11.5%
COc1ccc(N2CC(C(=O)NCCN3C(=O)S/C(=C\c4cccnc4)C3=O)CC2=O)c(OC)c1 (centres undefined) -13.5%
C=CCn1c(SCC(=O)NCc2ccccc2)nnc1-c1cc(Br)ccc1O 10.6%
Cc1cccc(CSc2ccc(-c3cccs3)nn2)c1 -4.51%
CN(CCN1CCOCC1)Cc1nc(-c2ccc3c(c2)OCO3)no1 8.12%
Cc1ccc(S(=O)(=O)N2CCCC2C(=O)OCc2nc3sc(C)c(C)c3c(=O)[nH]2)cc1 (centres undefined) -8.5%
COC(=O)c1sccc1NC(=O)CC1C(=O)NCCN1C(=O)Nc1ccc(F)cc1F (centres undefined) -7.71%
COc1cccc(C(=O)NNS(=O)(=O)c2ccc(F)cc2)c1 9.85%
ON=C1/C(=N\O)CC2(C/C1=N/O)OCCO2 10.7%
COc1cccc(CNC(=O)CCC2CCCN(C(=O)c3cc(C)[nH]n3)C2)c1 (centres undefined) -0.4%
CCOc1ccc(NS(=O)(=O)c2ccc(C(=O)NC3CCN(Cc4ccccc4)CC3)cc2)cc1 6.63%
CCOC(=O)C1=CN(Cc2ccc(Br)cc2)S(=O)(=O)NC1C (centres undefined) -12.5%
COc1cccc(CNC(=O)CCC2CCCN(Cc3ccc(OC(F)F)cc3)C2)c1 (centres undefined) 8.05%
COC(CCN(C)C)(c1ccccc1)c1ccccc1 3.06%
CN(Cc1cc2cc(F)ccc2[nH]1)Cc1nc(-c2cnccn2)no1 -8.36%
C/C(=N\NS(=O)(=O)c1ccc(Cl)cc1)c1ccc(NC(=O)c2ccco2)cc1 7.91%
COc1ccc(CC(=O)Nc2c3c(nn2-c2cccc(Cl)c2)CS(=O)C3)cc1 (centres undefined) 3.64%
CC(=O)N(CC1CCCO1)C1(C(=O)NC2CCCC2)CCCCC1 (centres undefined) -5.29%
COc1ccc(CCN2C(=O)N(c3ccc(OC)cc3)C(=O)C2CC(=O)Nc2ccc(OC)cc2)cc1 (centres undefined) -16.8%
Cc1nc2c(OCc3cccc(Cl)c3)cccn2c1N(C)CC1CC1 8.19%
CCCC(=O)N1CCC1(C)C(=O)Nc1ccc(-n2cncn2)cc1 (centres undefined) -7.42%
O=C(Nc1ccc(F)cc1)c1cc2c(s1)CCCC2 1.82%
CCOC(=O)C1=CC[C@@H](c2ccccc2)N(S(=O)(=O)c2ccc(C)cc2)[C@H]1c1ccc(CC)cc1 -16.5%
CN(C)Cc1ccccc1C1(O)c2ccccc2CSc2ccccc21 (centres undefined) 22.2%
CN(C)c1ccc(CNC23CN4CN(CN(C4)C2)C3)cc1 3.33%
O=C(Nc1ccc(Cl)c(C(F)(F)F)c1)C1Cc2c(-c3ccccc3Oc3ccccc3)ccnc2O1 (centres undefined) 6.27%
Cc1ccc(S(=O)(=O)N(CC(=O)NCCSC2CCCCC2)c2ccccc2F)cc1 -2.75%
CCc1ccc(S(=O)(=O)NCC(O)COc2ccc(OC)cc2)cc1 (centres undefined) -13%
COC(CNC(=O)c1ccc2c(c1)ncn2-c1cc(C)cc(C)c1)OC -0.94%
Cc1cc(=O)n2nc(N3CCCC3C(=O)NCCCN3CC(C)CC(C)C3)sc2n1 (centres undefined) -11.3%
